In the library only some 1.5% were active in any assay of this set; here they are far more common.
DAT uptake mod: modulates human dopamine transporter uptake under cocaine. 110,000 tested, 1.3% active. Q01959. B-score at 10 µM. LLC-PK1 hDAT cells, [14C]-dopamine uptake with cocaine IC80; actives deviate in either direction;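 active = Z score or B-score, a plate-position-corrected score, falls beyond the plate's 99.7% confidence bounds, in either direction; inactive = both scores lie inside the 99.7% bounds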;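 also: scored against the spread of the other compound wells on the same plate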
Target sequence (Q01959 whole entry, looked up): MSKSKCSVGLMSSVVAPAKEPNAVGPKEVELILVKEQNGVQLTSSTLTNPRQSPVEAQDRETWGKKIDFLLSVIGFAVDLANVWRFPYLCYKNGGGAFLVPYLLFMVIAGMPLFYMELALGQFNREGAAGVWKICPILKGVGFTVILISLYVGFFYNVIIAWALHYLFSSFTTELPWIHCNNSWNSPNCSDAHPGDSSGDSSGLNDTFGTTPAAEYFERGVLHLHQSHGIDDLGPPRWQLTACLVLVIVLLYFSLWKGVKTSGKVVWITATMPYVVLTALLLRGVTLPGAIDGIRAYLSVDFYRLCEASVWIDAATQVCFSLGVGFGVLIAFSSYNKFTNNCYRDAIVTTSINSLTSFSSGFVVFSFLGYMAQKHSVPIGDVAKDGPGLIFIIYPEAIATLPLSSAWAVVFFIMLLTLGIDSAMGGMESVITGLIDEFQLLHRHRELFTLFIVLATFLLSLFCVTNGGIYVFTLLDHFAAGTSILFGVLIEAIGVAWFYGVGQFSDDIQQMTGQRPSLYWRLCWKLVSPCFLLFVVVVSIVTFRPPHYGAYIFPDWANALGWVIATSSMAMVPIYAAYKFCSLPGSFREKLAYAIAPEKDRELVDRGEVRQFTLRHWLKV
MRP-1 activ: activators of MRP-1; H69AR cells + doxorubicin, viability rescue, CellTiter-Glo; viability increase, % at 10 µM; 140,000 tested, 0.61% active; AID 799;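 active = viability gain under doxorubicin at or above a set limit, the compound median plus 3 SD, cut at about 4.7% in these data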;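 also: MRP-1 overexpressing cells given doxorubicin 25 µM after compound pretreatment; 18-22 h compound pretreatment then 72 h with doxorubicin before readout; 0% = doxorubicin-only wells and 100% = vehicle-treated cells without doxorubicin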
MRP reversal: reverses drug resistance mediated by MRP; H69AR cells + 2 uM doxorubicin, CellTiter-Glo, 72 h; differential viability (reversal), % at 10 µM; 85,000 tested, 0.04% active;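 active = viability drop by adding the cancer drug above about 55%, with treated viability meeting a 40% cutoff, limit read from the data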;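 also: viability without doxorubicin minus viability with 2 µM doxorubicin for each compound; larger differential means the compound sensitizes cells more to doxorubicin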
The depositor's hits bear a star; · = not tested or not shown.

SMILES	DAT uptake mod	MRP-1 activ	MRP reversal
COc1ccc(-c2c3c(=O)n(C)c(=O)n(C)c3cn2Cc2ccccn2)cc1	0.9	-3	10
CC(=O)n1nc(-c2ccccc2)nc1NCc1ccc(F)cc1	-1.7	1	12
COc1cccc(N=CC2=C(O)CC(C)(C)CC2=O)c1	·	-2	·
N#CC1=C(N)SC(N)=C(C#N)C1c1cccc(O)c1	0.24	5.1*	-14
O=C1COc2ccc3ccccc3c2CN1	-0.26	-3	0
C/C=C(/C)C(=O)Nc1cccc(C2=NOC3(C2)C[C@@H](C(N)=O)N(C(=O)/C=C/CC)C3)c1 (some centres undefined)	0.041	·	·
Nc1ccc(S(N)(=O)=O)cc1	-0.97	·	·
COC(=O)C(C(=O)OC)C(C[N+](=O)[O-])c1ccc(O)c(OC)c1 (centres undefined)	·	-4	·
Cn1nnnc1SCc1csc(Nc2ccccc2)n1	0.44	-1	-9
COc1cc(CCCN2C(N)=NC[C@@H]2Cc2ccccc2)cc(OC)c1OC	1.3	·	·
CSc1nc(N(C)C)nc(N2CC(=O)N(CCNS(=O)(=O)c3ccc(C)cc3)C2=N)n1	·	-3	·
O=c1[nH]c2ccc(Cl)cc2c(-c2ccccc2)c1SC(=S)N1CCOCC1	0.56	-4	-5
COc1ccccc1OCC(=O)N1CCN(c2ccccc2OC)CC1	0.39	0	9
COc1ccc(CCN2CC(C#N)=C3c4cc(OC)c(OC)cc4CCN3C2)cc1OC	3.4*	-4	14
NC(=S)NNC(=O)[C@@H]1CCCC[C@@H]1C(=O)O	·	1	·
Cc1nc2ccccc2n1/C(=N\S(=O)(=O)c1ccccc1)c1ccccc1	·	-1	·
CCc1nnc(NC(=O)c2ccc(COc3ccccc3)o2)s1	0.99	3	7
Cc1cccc(Nc2nnc(SCC(=O)c3ccc(Br)s3)s2)c1C	·	-2	·
Nc1nc2n(n1)C(c1cccs1)CC(c1ccc(Br)cc1)N2 (centres undefined)	1.2	5.8*	21
Cc1ccc2nc(Nc3nc(CSc4nc5ccccc5s4)cc(=O)[nH]3)nc(C)c2c1	·	11*	·
COc1cccc(C(=O)Oc2ccc3c(C)cc(=O)oc3c2C(C)=O)c1	·	-1	·
O=C1c2[nH]nc(-c3ccccc3O)c2C(c2cccc(Cl)c2)N1Cc1ccco1 (centres undefined)	-0.78	-3	0
c1ccc2c(c1)OCC(CNc1ncnc3sccc13)O2 (centres undefined)	·	0	·
COc1ccc(CN(Cc2cccnc2)C(=S)NCCc2ccccc2)cc1OC	2*	-4	·
O=c1[nH]c(SCc2nc3ccccc3c(=O)n2-c2ccccc2C(F)(F)F)nc2ccccc12	·	-4	·
SMILES	DAT uptake mod	MRP-1 activ	MRP reversal
CC(=O)N1CCC2(CC1)C(C#N)=C(N)OC1=C2C(=O)CC(C)(C)C1	0.22	-1	-6
Cc1c(-c2ccccc2)nc2ccccc2c1C(=O)OCC(=O)Nc1ncc(C(F)(F)F)cc1Cl	·	-3	·
O=C(COc1ccccc1)N1CCN(S(=O)(=O)c2ccc(Cl)cc2)CC1	-0.83	-1	4
O=C(CSc1ncn[nH]1)NC12CC3CC(CC(C3)C1)C2	-2.5	5.1*	5
Oc1c(C(c2cccs2)N2CCN(c3cccc(Cl)c3)CC2)sc2ncnn12 (centres undefined)	1.2	11*	-23
COc1cccc(CNCCc2c[nH]c3ccccc23)c1OCc1ccccc1	·	-6	·
COc1ccccc1CN1C(=O)[C@@H]2Cc3c([nH]c4ccccc34)C(C)(C)N2C1=O	-1.5	·	·
CCCC1CCC(=C(C#N)C(N)=O)CC1 (centres undefined)	·	-2	·
O=C(CSc1ccccc1)Nc1nnc(COc2ccc(Cl)cc2)s1	·	7.1*	·
FC(F)(F)c1cccc(CNc2ncccc2-c2nc3cc(Cl)ccc3o2)c1	-0.46	5.2*	·
CC1CCN(C(c2ccc(N(C)C)cc2)c2nnnn2Cc2ccccc2)CC1 (centres undefined)	0.62	-3	-21
Cc1nn(-c2ccccn2)c2c1C(c1c(F)cccc1Cl)C1=C(N2)c2ccccc2C1=O (centres undefined)	·	-1	·
COc1ccccc1C1=NOC(C)(c2nnc(-c3cccc(Cl)c3)o2)C1 (centres undefined)	-0.083	·	·
CCCCCCc1nc2ccccc2c(=O)n1NC(=O)c1c(O)c2cccc3c2n(c1=O)CCC3	·	0	-3
CCN1C(=O)c2cccc3c(NC(=O)c4ccc(S(=O)(=O)N(C)C)cc4)ccc1c23	0.062	-5	·
COc1ccc(CCNC(=O)c2cccnc2)cc1OC	0.099	-1	4
CS(=O)(=O)N(CC(=O)N/N=C/c1cc([N+](=O)[O-])ccc1Cl)c1ccccc1	2*	-4	·
COc1ccc(C2C(C#N)=C(N)SC(N)=C2C#N)cc1OC	-0.37	0	-1
Cc1ccc(OCc2cn3cccnc3n2)cc1	·	-1	·
CCOC(=O)c1sc(NC(=O)CSc2nnc(C)s2)c(C(=O)OCC)c1C	-0.72	0	7
C=CCOC(=O)C1=C[C@@H](c2coc3ccccc3c2=O)C[C@@H](OCc2ccc(CO)cc2)O1	1.3	·	·
CC1=CS(=O)(=O)CC1Sc1ncn[nH]1 (centres undefined)	-1.2	-1	-17
C/C(=N\NC(=O)CSc1nnc(C)s1)c1ccc(Cl)cc1	·	3	·
COc1ccc(Cl)cc1-c1nc(SCC(=O)NCCN2C(=O)CSC2=O)n[nH]1	·	-2	·
N#Cc1nc(-c2ccccc2)oc1NCc1ccco1	-2.5	-4	0
SMILES	DAT uptake mod	MRP-1 activ	MRP reversal
COP1(=O)C=C[C@H](N(Cc2ccccc2)S(=O)(=O)c2ccccc2[N+](=O)[O-])[C@@H](C)O1 (some centres undefined)	1.4	·	·
COC(=O)C1C(=O)c2c([nH]c(C(=O)OC3CCCCC3)c2C)CC1C (centres undefined)	-0.018	5.2*	2
CC(=O)c1cccc(NC(=O)C2CCCN(S(=O)(=O)c3ccc(F)cc3)C2)c1 (centres undefined)	0.035	-1	-2
COc1ccc(Nc2nnc(-c3ccc(C)cc3)c3ccccc23)cc1C(=O)N1CCCCC1	·	-3	·
COc1ccccc1C1CC(c2ccc(Cl)cc2Cl)Nc2nc(N)nn21 (centres undefined)	1.3	5.6*	6
CCCN(CCC)C(=O)CC(c1ccccc1)c1cc(C)ccc1O (centres undefined)	2.5*	-4	3
O=C(O)CCCN=CC1=C(O)C(C(=O)c2ccccc2)CCC1=O (centres undefined)	1.8*	3	15
CC1CC(C)CN(c2ccc(C(=O)NCc3ccc4c(c3)OCO4)cc2[N+](=O)[O-])C1 (centres undefined)	·	2	·
CCCCn1c(SCC(=O)N2CCC(C)CC2)nc2cc(S(N)(=O)=O)ccc21	3.3*	-1	8
CCC(Sc1nc2ccccc2s1)C(=O)Nc1nnc(C)s1 (centres undefined)	-0.098	10*	·
O=C(O)CC1SC(=Nc2ccccc2)N(c2ccccc2)C1=O (centres undefined)	-1.2	-2	-5
O=c1c(Sc2ccccc2)c(C(F)(F)F)[nH]n1-c1ccccc1	-2.2*	1	9
CCOc1ccc(N(CC(=O)N/N=C/c2ccc(OC(C)C)cc2)S(C)(=O)=O)cc1	·	-2	·
COc1ccccc1N1CCN(C(=O)COc2ccc(Cl)cc2)CC1	0.32	6.6*	-2
COC(=O)c1ccc2c(c1)C(C)(C)C(/C=C/c1ccccc1O)=[N+]2C	-3.6*	-6	·
CCN1C(=O)c2cccc3c(NC(=O)c4ccc(S(=O)(=O)N5CCOCC5)cc4)ccc1c23	3.7*	-2	-5
O=C(NCc1cccnc1)C(=O)NCC1OCCCN1S(=O)(=O)c1ccccc1 (centres undefined)	·	-2	·

Compound activity from PubChem.
